Results filed as inconclusive are left out. Active and inactive are the calls of the source. Calls come from the whole dose curve; as a rule, active = well fitted activation curve with a large enough effect; inconclusive = small, poorly fitted or top-dose-only effect; inactive = no such curve, though single readings can be large or run the other way.
Experiment: Activators of T cell receptors: Hit Validation; for activation: 0% is about no effect
Settings: primary human leukocytes, cytokine release by HTRF, 48 h, TCR-stimulated with anti-CD3 beads; series mostly up to 46.1 µM; activation: at the top concentration
Excerpt: Normally activation of naive T cells requires two signals. 1. A signal through the T cell receptor (TCR) which provides antigen specificity to the response. 2. Signals through co-stimulatory molecules, which are necessary for proliferation, survival and cytokine production. In the absence of co-stimulatory signals T cells are not effectively activated, and may even be rendered anergic or unresponsive to subsequent signaling. This lack of costimulation has been shown in multiple model systems to be a major factor in the limited strength and effectiveness of anti-tumor T cell responses. The goal of this project is to identify small molecule compounds that will stimulate T cell activation in the presence of TCR signaling but in the absence of co-stimulatory signals, thereby allowing activation of naive T cells in the absence of co-stimulation. Identification of such compounds would have clear experimental and clinical applications in instances where desirable antigen-specific immune responses are not generated due to a lack of co-stimulation, for example in the generation of anti-tumor responses.
In collaboration between the National Cancer Institute and NIH Chemical Genomics Center, a high-throughput amenable screen was developed to discover small molecules that co-stimulate and activate human T cell receptors. The screen will be carried out using a novel homogeneous time resolved fluorescence energy transfer (HTRF) assay to measure production of the cytokine IL-2 by activated T cells and will be tested against the NIH Molecular Libraries Small Molecule Repository (MLSMR). This is the same assay tested against the hits identified in the primary screen.
NIH Chemical Genomics Center [NCGC]
NIH Molecular Libraries Probe Centers Network [MLPCN]
Assay Submitter (PI): Richard Hodes, National Cancer Institute, NIH
Primary human leukocytes are incubated with a-CD3 beads and compounds for 48 hr. The amount of secreted IL-2 is then assayed with a HTRF IL-2 kit. The presence of IL-2 cytokine captures the detection reagents and brings the a-IL-2-K and a-IL-2-d2 into close proximity. Upon excitation with 320nm light, the europium cryptate is capable of transferring energy to acceptor molecules within close proximity, resulting in acceptor molecule emission at 665nm.
For `CCN(C(=O)CSc1nnc(C2CC2)n1-c1ccccc1)C1CCS(=O)(=O)C1` (stereo not given), the “activation” value was -6.94% (inactive).
With `CCN(CC)c1ccc(S(=O)(=O)N2CCOCC2)cc1NC(=O)COC(=O)/C=C/c1ccccc1` the “activation” value was 9.33% (inactive).
With `C/C(=N\NC(=O)COc1ccc([N+](=O)[O-])cc1)c1ccco1` the “activation” value was 11.5% (inactive).
In the case of `COc1cc(C)c(NC(=S)NCCCN2CCOCC2)cc1OC`, the “activation” value is reported as 13.1% (inactive).
With `Cc1ccc(NC(=O)CN(C)C(=O)COC(=O)c2nccnc2N)cc1` the “activation” value was 7.01% (inactive).
In the case of `COc1ccc(C(=O)COC(=O)c2sc(C)nc2C)cc1OC`, the “activation” value is reported as 5.32% (inactive).
For `COc1ccc(CN(C)C(C)C(=O)N(C)CC(=O)Nc2ccc(C)cc2)cc1F` (stereo not given), the “activation” value was 1.21% (inactive).
For `Cc1ccc(C(CC(=O)O)Nc2nc(N3CCOCC3)nc(N3CCOCC3)n2)cc1` (stereo not given), the “activation” value was 9.58% (inactive).
In the case of `CC(C)NC(=O)CCCn1c(=S)[nH]c2cc3c(cc2c1=O)OCO3`, the “activation” value is reported as 1.07% (inactive).
In the case of `O=C(Cc1cccs1)Nc1ccc(F)c(S(=O)(=O)N2CCOCC2)c1`, the “activation” value is reported as 10.4% (inactive).
With `CCn1nnnc1NC(=O)c1ccc2ccccc2c1` the “activation” value was 3.62% (inactive).
For `Cc1[nH]c2ccccc2c1C(=O)COc1ccccc1F`, the “activation” value was 1.15% (inactive).
For `O=C1c2ccccc2C(=O)N1CCCC(=O)N1CCCc2ccccc21`, the “activation” value was 0.64% (inactive).
For `Cc1cccc(NC(=O)c2sc3nc(N)c(C#N)cc3c2N)c1`, the “activation” value was 2.08% (inactive).
For `CC(C)CSc1nc2c(c(=O)[nH]c(=O)n2C)n1CC(O)COc1cccc2ccccc12` (stereo not given), the “activation” value was 10.2% (inactive).
In the case of `CCOc1cc(/C=N/NC(=S)Nc2ccccc2C(F)(F)F)ccc1OCC(=O)N1CCOCC1`, the “activation” value is reported as 5.35% (inactive).
With `Cc1cc(Cl)ccc1OCC(=O)OCC(=O)Nc1cccnc1Cl` the “activation” value was 4.56% (inactive).
With `COc1cc(NC(=O)CN2CCN(S(=O)(=O)/C=C/c3ccccc3)CC2)cc(OC)c1OC` the “activation” value was 3.25% (inactive).
For `CN(C)S(=O)(=O)c1ccc2oc(SCC(=O)c3c(N)n(C4CC4)c(=O)[nH]c3=O)nc2c1`, the “activation” value was 6.21% (inactive).
In the case of `CCOc1ccc(/C=N/NC(=O)c2ccc(O)cc2)cc1CN1CC2CC(C1)c1cccc(=O)n1C2` (stereo not given), the “activation” value is reported as 14.2% (inactive).
In the case of `CCOc1cc(/C=N/O)cc(Br)c1OCC(=O)NCc1ccccc1`, the “activation” value is reported as 8.09% (inactive).
For `CSCCC(NC(=O)c1ccco1)C(=O)NCC1CCCO1` (stereo not given), the “activation” value was -4.79% (inactive).
In the case of `COc1cc(/C=C/C(=O)OCc2csc(CC(=O)Nc3ccc(C)cc3)n2)ccc1OCC#N`, the “activation” value is reported as -4.15% (inactive).
In the case of `Cc1ccc(C(=O)OCC(=O)NCc2ccco2)cc1C`, the “activation” value is reported as 5.96% (inactive).
For `CC[n+]1ccc(/C=C/c2ccc(N(C)C)cc2)c2ccccc21`, the Potency was 4.45 µM (active).
For `S=c1[nH]nc(-c2cccnc2)n1C1CCCCC1`, the “activation” value was 13.6% (inactive).
With `O=C1N/C(=C/c2cccs2)C(=O)N1Cc1ccc(Br)cc1` the “activation” value was -6.9% (inactive).
With `OC1CCCC1` the “activation” value was 10.2% (inactive).
For `CC(=O)Nc1ccc(C(=O)OCC(=O)N(c2ccccc2)C2CCS(=O)(=O)C2)cc1` (stereo not given), the “activation” value was 4% (inactive).
For `Cc1noc(C)c1C(=O)OC(C)C(=O)N1CCc2ccccc21` (stereo not given), the “activation” value was 4.82% (inactive).
With `O=C(c1cc(-c2ccc(F)cc2)nc2ccccc12)N1CCN(C2CCS(=O)(=O)C2)CC1` (stereo not given) the “activation” value was -0.39% (inactive).
For `CCOC(=O)C1CCCN(C(=O)c2cccc(S(=O)(=O)N3CCCC3)c2)C1` (stereo not given), the “activation” value was -2.23% (inactive).
In the case of `COc1cccc(-n2c(SCC(=O)NC3CCS(=O)(=O)C3)nc3ccccc3c2=O)c1` (stereo not given), the “activation” value is reported as -5.08% (inactive).
In the case of `CC1CCCN(S(=O)(=O)c2ccc(NC(=O)C3CCN(C(=O)C(C)(C)C)CC3)cc2)C1` (stereo not given), the “activation” value is reported as 4.16% (inactive).
For `CCOC(=O)C1CCN(C(=O)c2cccc(S(=O)(=O)N3CCc4ccccc43)c2)CC1`, the “activation” value was 4.53% (inactive).
In the case of `COc1ccc(CNC(=O)C[C@H]2C[C@H](C(=O)N3CCCCC3)[C@@]3(C)c4[nH]c5cc(-c6ccco6)ccc5c4CCN3C2=O)cc1OC`, the “activation” value is reported as 8.64% (inactive).
For `Cc1ncc[nH]1`, the “activation” value was -7.21% (inactive).
In the case of `Cc1cc(=O)[nH]c(N/N=C/c2cccs2)n1`, the “activation” value is reported as 12.7% (inactive).
For `O=C1/C(=C/c2cccnc2)SC(=S)N1Cc1ccco1`, the “activation” value was 8.63% (inactive).
In the case of `COc1ccccc1CC(=O)NNC(=O)CN(C)S(=O)(=O)c1ccc(Cl)cc1`, the “activation” value is reported as 2.12% (inactive).
Potency is the fitted concentration of half-maximal effect.
